# From PMC8384837, “Expanding the binding specificity for RNA recognition by a PUF domain”
# Key:
# Experiment in all cases: yeast three-hybrid, YBZ-1, SC-Leu-His + 0.5 mM 3-AT, 4 days
# Settings in all cases: tags: N-Gal4 AD-HA kept; label: inside an RPR1-promoter hybrid RNA with tandem MS2 sites; ssRNA
# PUM1 PUF domain R8-RKK = PUM1 PUF domain R8-RKK (Homo sapiens, UniProt Q14671 828-1176, N1122R;Y1123K;Q1126K)
# Summary of the method: (§1)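 Sequencing with Illumina followed PCR amplification of the repeat regions from transformants grown four days on SC-Leu (input) or SC-Leu-His + 0.5 mM 3-AT (selection). The transformants were strain YBZ-1 with a LexA–MS2 coat fusion and a HIS3 reporter, carrying Pumilio-1 PUF domain libraries and matching RNA elements. The interaction score is the log change in variant frequency from input to selection, computed in log2 with a pseudocount of 1 for absent variants.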
# PUM1 PUF domain R8-LYK = PUM1 PUF domain R8-LYK (Homo sapiens, UniProt Q14671 828-1176, N1122L;Q1126K)
# Summary of the method: as §1
# PUM1 PUF domain R5-GWS = PUM1 PUF domain R5-GWS (Homo sapiens, UniProt Q14671 828-1176, C1007G;R1008W;Q1011S)
# Summary of the method: as §1
# PUM1 PUF domain R6-VFS = biological target: T1, PUM1 PUF domain R6-VFS (Homo sapiens, UniProt Q14671 828-1176, N1043V;Y1044F;Q1047S)
# T1 sequence: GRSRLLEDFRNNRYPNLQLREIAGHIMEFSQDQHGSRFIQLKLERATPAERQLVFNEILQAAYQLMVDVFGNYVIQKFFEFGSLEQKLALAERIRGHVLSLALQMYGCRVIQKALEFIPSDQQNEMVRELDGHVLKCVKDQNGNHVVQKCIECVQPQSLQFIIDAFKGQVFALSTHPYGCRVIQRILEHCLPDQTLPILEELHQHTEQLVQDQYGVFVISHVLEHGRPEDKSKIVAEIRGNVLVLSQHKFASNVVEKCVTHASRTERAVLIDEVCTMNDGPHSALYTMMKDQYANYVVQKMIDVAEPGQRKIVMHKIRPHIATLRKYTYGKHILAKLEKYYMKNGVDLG
# Summary of the method: as §1
# PUM1 PUF domain R3-FSS = PUM1 PUF domain R3-FSS (Homo sapiens, UniProt Q14671 828-1176, C935F;R936S;Q939S)
# Summary of the method: as §1
# PUM1 PUF domain R7-TVA = PUM1 PUF domain R7-TVA (Homo sapiens, UniProt Q14671 828-1176, S1079T;N1080V;E1083A)
# Summary of the method: as §1
# PUM1 PUF domain R3-MWG = PUM1 PUF domain R3-MWG (Homo sapiens, UniProt Q14671 828-1176, C935M;R936W;Q939G)
# Summary of the method: as §1
# PUM1 PUF domain R2-CFP = PUM1 PUF domain R2-CFP (Homo sapiens, UniProt Q14671 828-1176, N899C;Y900F;Q903P)
# Summary of the method: as §1
# PUM1 PUF domain R5-KGL = PUM1 PUF domain R5-KGL (Homo sapiens, UniProt Q14671 828-1176, C1007K;R1008G;Q1011L)
# Summary of the method: as §1
# PUM1 PUF domain R1-RGI = PUM1 PUF domain R1-RGI (Homo sapiens, UniProt Q14671 828-1176, S863R;R864G;Q867I)
# Summary of the method: as §1
sequence,measurement,setting,value
GGCUAGAACUAGUGGAUCCCCCGGCGCCCGGCGGCUCGAGCCCGGGUAAGCGUAAAUAGUCUGCAUGCCGCCGGGCGCCAUGCCUGCAGGUCGACUCUAGAAAACAUG,binding signal,PUM1 PUF domain R8-RKK,4.27 log2 enrichment (interaction score)
same,binding signal,PUM1 PUF domain R8-LYK,5.14 log2 enrichment (interaction score)
GGCUAGAACUAGUGGAUCCCCCGGCGCCCGGCGGCUCGAGCCCGGGUAAGUGUAAAUAGUCUGCAUGCCGCCGGGCGCCAUGCCUGCAGGUCGACUCUAGAAAACAUG,binding signal,PUM1 PUF domain R8-RKK,4.25 log2 enrichment (interaction score)
same,binding signal,PUM1 PUF domain R5-GWS,4.65 log2 enrichment (interaction score)
same,binding signal,PUM1 PUF domain R6-VFS,2.71 log2 enrichment (interaction score)
same,binding signal,PUM1 PUF domain R8-LYK,5.28 log2 enrichment (interaction score)
GGCUAGAACUAGUGGAUCCCCCGGCGCCCGGCGGCUCGAGCCCGGGUAAGUGUAAGUAGUCUGCAUGCCGCCGGGCGCCAUGCCUGCAGGUCGACUCUAGAAAACAUG,binding signal,PUM1 PUF domain R3-FSS,2.46 log2 enrichment (interaction score)
GGCUAGAACUAGUGGAUCCCCCGGCGCCCGGCGGCUCGAGCCCGGGUAAGUUUAAAUAGUCUGCAUGCCGCCGGGCGCCAUGCCUGCAGGUCGACUCUAGAAAACAUG,binding signal,PUM1 PUF domain R7-TVA,3.46 log2 enrichment (interaction score)
GGCUAGAACUAGUGGAUCCCCCGGCGCCCGGCGGCUCGAGCCCGGGUAAGUGUAAUUAGUCUGCAUGCCGCCGGGCGCCAUGCCUGCAGGUCGACUCUAGAAAACAUG,binding signal,PUM1 PUF domain R3-MWG,3.86 log2 enrichment (interaction score)
GGCUAGAACUAGUGGAUCCCCCGGCGCCCGGCGGCUCGAGCCCGGGUAAGUGUAAAAAGUCUGCAUGCCGCCGGGCGCCAUGCCUGCAGGUCGACUCUAGAAAACAUG,binding signal,PUM1 PUF domain R2-CFP,10.2 log2 enrichment (interaction score)
GGCUAGAACUAGUGGAUCCCCCGGCGCCCGGCGGCUCGAGCCCGGGUAAGUGUCAAUAGUCUGCAUGCCGCCGGGCGCCAUGCCUGCAGGUCGACUCUAGAAAACAUG,binding signal,PUM1 PUF domain R5-KGL,3.86 log2 enrichment (interaction score)
GGCUAGAACUAGUGGAUCCCCCGGCGCCCGGCGGCUCGAGCCCGGGUAAGUGUAAAUCGUCUGCAUGCCGCCGGGCGCCAUGCCUGCAGGUCGACUCUAGAAAACAUG,binding signal,PUM1 PUF domain R1-RGI,2.06 log2 enrichment (interaction score)
GGCUAGAACUAGUGGAUCCCCCGGCGCCCGGCGGCUCGAGCCCGGGUAAGUGUAAAUUGUCUGCAUGCCGCCGGGCGCCAUGCCUGCAGGUCGACUCUAGAAAACAUG,binding signal,PUM1 PUF domain R1-RGI,1.53 log2 enrichment (interaction score)
